Experiments:
Assay in all cases: PBM binding z-score (relative to random genomic background probes); higher = stronger binding; sequences stand for … in GC…GCGATTGACAGCGTAGAATGAAGG
[1] = system: FXR:RXRa (NR concentration 270 nM, RXRa partner concentration 90 nM)
Outline: (§1)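 Each nuclear receptor dimer, without ligand, was incubated for 1 h on custom Agilent 4×180K protein-binding microarrays. Binding was detected with antibodies against each partner (one per run), and scanned fluorescence was regression-normalized. The binding z-scores are referenced to random human genomic background probes.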

[2] = system: LXRa:RXRa (NR concentration 270 nM, RXRa partner concentration 90 nM)
Outline: as §1

[3] = system: LXRa homodimer (NR concentration 270 nM)
Outline: as §1

[4] = system: LXRb:RXRa (NR concentration 270 nM, RXRa partner concentration 90 nM)
Outline: as §1

[5] = system: LXRb homodimer (NR concentration 270 nM)
Outline: as §1

[6] = system: PPARa:RXRa (NR concentration 270 nM, RXRa partner concentration 90 nM)
Outline: as §1

[7] = system: PPARg:RXRa (NR concentration 180 nM, RXRa partner concentration 90 nM)
Outline: as §1

[8] = system: PPARg:RXRa 270nM:90nM, anti-RXR (NR concentration 270 nM, RXRa partner concentration 90 nM)
Outline: as §1

[9] = system: PPARg:RXRa 30nM:10nM, anti-RXR (NR concentration 30 nM, RXRa partner concentration 10 nM)
Outline: as §1

[10] = system: PPARg:RXRa 90nM:30nM, anti-RXR (NR concentration 90 nM, RXRa partner concentration 30 nM)
Outline: as §1

[11] = system: PPARg:RXRa DBDmut IVT, anti-RXR (DBD mutation: RXRa K156A/R161A, NR concentration 270 nM, RXRa partner concentration 90 nM)
Outline: as §1

[12] = system: PPARg:RXRa IVT, anti-PPARg (NR concentration 270 nM, RXRa partner concentration 90 nM)
Outline: as §1

[13] = system: PPARg DBDmut:RXRa IVT, anti-PPARg (DBD mutation: PPARg1 K132A/R137A, NR concentration 270 nM, RXRa partner concentration 90 nM)
Outline: as §1

[14] = system: PPARg DBDmut IVT, anti-PPARg (DBD mutation: PPARg1 K132A/R137A, NR concentration 270 nM)
Outline: as §1

[15] = system: PPARg homodimer (NR concentration 180 nM)
Outline: as §1

[16] = system: PXR:RXRa (NR concentration 270 nM, RXRa partner concentration 90 nM)
Outline: as §1

[17] = system: PXR homodimer (NR concentration 270 nM)
Outline: as §1

[18] = system: RARa:RXR (NR concentration 270 nM, RXRa partner concentration 90 nM)
Outline: as §1

[19] = system: RARa homodimer (NR concentration 270 nM)
Outline: as §1

[20] = system: RARb:RXRa (NR concentration 270 nM, RXRa partner concentration 90 nM)
Outline: as §1

TCATATAGGTAAACAGGTGACAGTCCGTAAGTTA
PBM binding z-score [1]: 0.832
PBM binding z-score [2]: 0.858
PBM binding z-score [3]: 0.306
PBM binding z-score [4]: 0.84
PBM binding z-score [5]: -0.213
PBM binding z-score [6]: 2.24
PBM binding z-score [7]: 2.52
PBM binding z-score [8]: 3.35
PBM binding z-score [9]: 4.16
PBM binding z-score [10]: 3.91
PBM binding z-score [11]: 4.87
PBM binding z-score [12]: 4.6
PBM binding z-score [13]: 1.49
PBM binding z-score [14]: 1.05
PBM binding z-score [15]: 0.856
PBM binding z-score [16]: 0.915
PBM binding z-score [17]: 0.237
PBM binding z-score [18]: 0.971
PBM binding z-score [19]: 0.875
PBM binding z-score [20]: 0.779

CATACAGGGTCAGCTAGGCGAGAGTAGGGACGGC
PBM binding z-score [1]: 4.5
PBM binding z-score [2]: 2.84
PBM binding z-score [3]: -0.0386
PBM binding z-score [4]: 2.08
PBM binding z-score [5]: 0.134
PBM binding z-score [6]: 4.19
PBM binding z-score [7]: 2.92
PBM binding z-score [8]: 2.91
PBM binding z-score [9]: 0.767
PBM binding z-score [10]: 1.75
PBM binding z-score [11]: 1.21
PBM binding z-score [12]: 2.05
PBM binding z-score [13]: 0.279
PBM binding z-score [14]: 0.468
PBM binding z-score [15]: 1.41
PBM binding z-score [16]: 1.83
PBM binding z-score [17]: 0.199
PBM binding z-score [18]: 3.05
PBM binding z-score [19]: 0.266
PBM binding z-score [20]: 4.04

CGAACTAGGTCATTGACGGGACAGTGAATAGTAA
PBM binding z-score [1]: 4.27
PBM binding z-score [2]: 2.52
PBM binding z-score [3]: 0.242
PBM binding z-score [4]: 1.81
PBM binding z-score [5]: -0.0446
PBM binding z-score [6]: 4.64
PBM binding z-score [7]: 7.48
PBM binding z-score [8]: 6.38
PBM binding z-score [9]: 3.39
PBM binding z-score [10]: 5.82
PBM binding z-score [11]: 8.12
PBM binding z-score [12]: 8.13
PBM binding z-score [13]: 2.44
PBM binding z-score [14]: 0.8
PBM binding z-score [15]: 1.5
PBM binding z-score [16]: 1.15
PBM binding z-score [17]: 0.012
PBM binding z-score [18]: 1.98
PBM binding z-score [19]: 0.192
PBM binding z-score [20]: 3.63

CGTCAAAGTTCAAGGTAACGTAGCAGAAAGCAGC
PBM binding z-score [1]: 6.17
PBM binding z-score [2]: 5.74
PBM binding z-score [3]: 2.69
PBM binding z-score [4]: 3.38
PBM binding z-score [5]: 0.96
PBM binding z-score [6]: 4.55
PBM binding z-score [7]: 4.28
PBM binding z-score [8]: 5.21
PBM binding z-score [9]: 2.09
PBM binding z-score [10]: 4.31
PBM binding z-score [11]: 0.831
PBM binding z-score [12]: 2.13
PBM binding z-score [13]: 0.429
PBM binding z-score [14]: 0.415
PBM binding z-score [15]: 4.56
PBM binding z-score [16]: 4.44
PBM binding z-score [17]: 3.02
PBM binding z-score [18]: 3.64
PBM binding z-score [19]: 2.42
PBM binding z-score [20]: 5.1

TCTGCTAGGTCAACGATGGTCAGCTACTCTGCTA
PBM binding z-score [1]: 3.16
PBM binding z-score [2]: 2.86
PBM binding z-score [3]: -0.273
PBM binding z-score [4]: 1.48
PBM binding z-score [5]: -0.302
PBM binding z-score [6]: 3.3
PBM binding z-score [7]: 2.4
PBM binding z-score [8]: 3.05
PBM binding z-score [9]: 1.62
PBM binding z-score [10]: 2.47
PBM binding z-score [11]: 4.3
PBM binding z-score [12]: 4.17
PBM binding z-score [13]: -0.186
PBM binding z-score [14]: -0.6
PBM binding z-score [15]: 0.254
PBM binding z-score [16]: 1.42
PBM binding z-score [17]: -0.802
PBM binding z-score [18]: 1.93
PBM binding z-score [19]: -0.564
PBM binding z-score [20]: 4.14

CCTGCTAGGTCAATGGTCAGCGAAAGCAGCTCGC
PBM binding z-score [1]: 2.75
PBM binding z-score [2]: 2.4
PBM binding z-score [3]: -0.241
PBM binding z-score [4]: 1.4
PBM binding z-score [5]: 0.134
PBM binding z-score [6]: 3.37
PBM binding z-score [7]: 5.06
PBM binding z-score [8]: 5.2
PBM binding z-score [9]: 3.2
PBM binding z-score [10]: 5.18
PBM binding z-score [11]: 4.19
PBM binding z-score [12]: 4.06
PBM binding z-score [13]: 0.555
PBM binding z-score [14]: -0.25
PBM binding z-score [15]: 1.7
PBM binding z-score [16]: 0.865
PBM binding z-score [17]: -0.255
PBM binding z-score [18]: 1.87
PBM binding z-score [19]: -0.0474
PBM binding z-score [20]: 3.71

From the supplement of paper PMC6555819
